System: K562 SF3B1 K700E vs K562 SF3B1 WT
Assay: surviving fraction ratio K562 SF3B1 K700E / K562 SF3B1 WT (each relative to DMSO); higher = less selective killing of SF3B1 K700E cells
Conditions: 5 days
Protocol: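 Drug-sensitivity screen of an in-house 80-compound library in isogenic K562 SF3B1 K700E versus SF3B1 WT cells. 250 cells/well in 384-well plates were exposed 24 h after seeding to 0.5-1000 nM compound for 5 days, and viability was read by CellTiter-Glo. Surviving fraction is relative to DMSO, and the value is the ratio of surviving fraction in K700E to WT cells; the paper calls ratio <0.6 with P<0.01 selective.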

SMILES	surviving fraction ratio K562 SF3B1 K700E / K562 SF3B1 WT (0.5nM)	surviving fraction ratio K562 SF3B1 K700E / K562 SF3B1 WT (1nM)	surviving fraction ratio K562 SF3B1 K700E / K562 SF3B1 WT (5nM)	surviving fraction ratio K562 SF3B1 K700E / K562 SF3B1 WT (10nM)	surviving fraction ratio K562 SF3B1 K700E / K562 SF3B1 WT (50nM)	surviving fraction ratio K562 SF3B1 K700E / K562 SF3B1 WT (100nM)	surviving fraction ratio K562 SF3B1 K700E / K562 SF3B1 WT (500nM)	surviving fraction ratio K562 SF3B1 K700E / K562 SF3B1 WT (1000nM)
CC(=O)NCC(=O)N1[C@@H]2CC[C@H]1c1ccc(Nc3ncc(C(F)(F)F)c(NC4CCC4)n3)cc12	0.948	1.01	0.872	0.883	0.549	1.05	1.18	1.64
CN(Cc1cnc2nc(N)nc(N)c2n1)c1ccc(C(=O)N[C@@H](CCC(=O)O)C(=O)O)cc1 [methotrexate]	0.824	0.836	0.971	2.8	3.75	4.08	3.5	3.58
C[C@]12CC[C@H](O)CC1=CC[C@@H]1[C@@H]2CC[C@]2(C)C(c3cccnc3)=CC[C@@H]12	1.04	0.918	0.91	0.915	0.899	1.01	0.995	0.937
COc1cc2c(cc1O)CC[C@@H]1[C@@H]2CC[C@]2(C)[C@@H](O)CC[C@@H]12 [2-methoxyestradiol]	0.765	0.733	0.666	0.851	0.706	0.595	0.626	1.48
Cn1c(=O)n(-c2ccc(C(C)(C)C#N)cc2)c2c3cc(-c4cnc5ccccc5c4)ccc3ncc21	0.991	0.985	0.8	0.854	0.811	0.838	1.28	1.45
